Active and inactive are the calls of the source. How the source made its calls: active means hit-call score of the fitted dose curve at least 0.9, where 1 is the maximum; inactive means score below 0.9.
Each compound was assayed on Epidermal growth factor receptor (EGFR), EGFR (gene 1956) (assay: BSK_hDFCGF_EGFR: BioMAP Diversity Plus: hDFCGF Assay for Epidermal growth factor receptor (EGFR) Biomarker Activity (AID 2283057)). Conditions: primary human foreskin fibroblasts; actives raise or lower the signal.
Procedure: BSK_hDFCGF is a cell-based, multiplexed-readout assay that uses foreskin fibroblast, a human skin primary cell, with measurements taken at 24 hours after chemical dosing in a 96-well plate.BSK_hDFCGF_EGFR is an assay component measured in the BSK_hDFCGF assay. It measures EGFR antibody related to regulation of gene expression using ELISA technology.Data from the assay component BSK_hDFCGF_EGFR was analyzed into 1 assay endpoint. This assay endpoint, BSK_hDFCGF_EGFR, was analyzed with bidirectional fitting relative to DMSO as the negative control and baseline of activity. Using a type of binding reporter, gain or loss-of-signal activity can be used to understand changes in the signaling as they relate to the gene EGFR. Furthermore, this assay endpoint can be referred to as a primary readout, because this assay has produced multiple assay endpoints where this one serves a signaling function. To generalize the intended target to other relatable targets, this assay endpoint is annotated to the kinase intended target family, where the subfamily is receptor tyrosine kinase.
The levels of cell surface (or secreted, indicated by the prefix "s") biomarker endpoints were measured by ELISA. Overt cytotoxicity to cells in confluent adherent cultures (all systems other than the BT system) was assessed by measuring total protein levels using sulforhodamine B (SRB) staining in parallel cultures at the time of biomarker measurements, indicated as SRB endpoints. For proliferation assays for adherent cell types, individual cell types are cultured at sub-confluence and relative cell numbers quantified by SRB staining at time points optimized for each system (48 h: 3C and CASM3C systems; 72 h: BT and HDF3CGF systems; 96 h: SAg system). SRB was performed by staining cells with 0.1% SRB after fixation with 10% TCA and reading wells at 560 nm.Viability and proliferation of PBMC (T cells) was quantified by Alamar Blue reduction for the SAg and BT systems. For PBMC viability (referred to as PBMC Cytotoxicity within the assay endpoint names), cells were plated (75,000/well in a 96-well plate) and then chemical samples added for 1 h before addition of activators, SEB and TSST-1 (20 ng/mL final concentration each). Cells were incubated for 90 h. Then, Alamar Blue (20 uL/well) (Invitrogen, Cat DAL1100) was added for 6 h, and the plates were read with a fluorescence microplate reader at 546/580 nm (excitation/emission). For PBMC proliferation, cells were plated and activated as above but incubated for only 16 h prior to addition of Alamar Blue. Plates were read after 6 h.

| Compound | outcome |
| --- | --- |
| O=C(O)c1ccc2c(c1)nc(C(=O)NC1CCN(C3CC3)CC1)n2Cc1cc(-c2ccc(Cl)s2)on1 | inactive |
| Cc1nc(-c2ccccn2)ncc1C(=O)Nn1cc(C)c2cc(F)ccc21 | inactive |
| CC(C)C(=O)Nc1ccc([N+](=O)[O-])c(C(F)(F)F)c1 | inactive |
| CC(C)CC(C)O (stereo not given) | inactive |
| FC(F)(F)C(F)(F)C(F)(F)C(F)(F)C(F)(F)C(F)(F)I | inactive |
| FC(F)C(F)(F)COCC1CO1 (stereo not given) | inactive |
| CCCc1ccccc1 | inactive |
| CCCCCCCC1CCC(=O)O1 (stereo not given) | inactive |
| CCCCCCOC(=O)CC(CC(=O)OCCCCCC)(OC(=O)CCC)C(=O)OCCCCCC | inactive |
| OCCOCCOCCO | inactive |
| NC(=O)N(O)[C@@H]1COc2cc(OCc3ccccc3)ccc21 | inactive |
| CCOC(N)=O | inactive |
| CCCC(CCC)C(=O)O | inactive |
| CCCCC(CC)C(=O)OCCOCCOCCOC(=O)C(CC)CCCC (stereo not given) | inactive |
| OCCNCCO | inactive |
| C=CN1CCCC1=O | inactive |
| c1ccc2ncccc2c1 | inactive |
| CC(=O)c1ccccc1 | inactive |
| OCc1ccccc1 | inactive |
| O=C1CN(N=Cc2ccc([N+](=O)[O-])o2)C(=O)N1 | inactive |

| Compound | outcome |
| --- | --- |
| OCC(CO)(CO)CO | inactive |
| Cc1ncc([C@@H](CCCCCCc2ccc3c(n2)NCCC3)CC(=O)O)cn1 | inactive |
| OC(Cn1cncn1)(Cn1cncn1)c1ccc(F)cc1F | inactive |
| NC(N)=O | inactive |
| O=S(=O)(O)CCC(F)(F)C(F)(F)C(F)(F)C(F)(F)C(F)(F)C(F)(F)F | inactive |
| CCn1nc(C)c2c1C(=O)NCC(c1ccc(O)cc1)=N2 | inactive |
| CC(C)CCCCCCOC(=O)C1CCCCC1C(=O)OCCCCCCC(C)C (stereo not given) | inactive |
| C[Si](C)(C)C(F)(F)C(F)(F)C(F)(F)F | inactive |
| O=S(=O)(O)c1ccc(N=Nc2c(O)ccc3cc(S(=O)(=O)O)ccc23)cc1 | inactive |
| O=C(Cl)C(F)(F)C(F)(F)C(F)(F)C(=O)Cl | inactive |
| CCc1ccc(O)c(C(C)(C)C)c1 | inactive |
| NC(=O)NN=Cc1ccc([N+](=O)[O-])o1 | inactive |
| FC(F)=C(F)C(F)(F)C(F)(F)C(F)(F)C(F)(F)C(F)(F)C(F)(F)F | inactive |
| S=P(N1CC1)(N1CC1)N1CC1 | inactive |
| CNC(C)=O | inactive |
| NC(=O)N1c2ccccc2C=Cc2ccccc21 | inactive |
| NNC(=O)c1ccncc1 | inactive |
| OC[C@H]1O[C@@](CO)(O[C@H]2O[C@H](CO)[C@@H](O)[C@H](O)[C@H]2O)[C@@H](O)[C@@H]1O | inactive |
| OCCC(F)(F)C(F)(F)C(F)(F)C(F)(F)F | inactive |
| CCCCCOC(C)=O | inactive |

Reference: PubChem BioAssay (EPA / NIEHS)
